# Assay results as given in PubChem BioAssay AID1745845 (National Center for Advancing Translational Sciences (NCATS), 2022).
# The campaign covered roughly 360,000 compounds. About 2,600 (0.72%) were called active. Entries that show only a call come without a potency. Not shown: some 5% with an inconclusive outcome. The call rests on the fitted dose curve; in most records, active means well fitted inhibition curve with a large enough effect; inconclusive means small, poorly fitted or top-dose-only effect; inactive means no such curve, though single readings can be large or run the other way. This excerpt belongs to a sample that is enriched for actives.
# Experiment: Primary qHTS for Inhibitors of ATXN expression; further: nearly all actives have a fitted effect of over 55% in size
# Settings: HEK-293 ATXN2-luciferase reporter, luminescence, 24 h; series mostly up to 57 µM
# Procedure, shortened: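 qHTS (up to 57 uM final) was run with 24 h compound exposure of reporter cells at 37 °C. Each well was multiplexed: SteadyGlo luminescence measured ATXN2-luciferase expression after a fluorogenic Gly-Phe-AFC viability readout (25 uM final).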
# Potency means the concentration at half of the fitted maximal effect.
row,SMILES,Potency
1,CCOc1ccccc1CNC(=O)c1ccc(-n2c(C)cc3c2CCC(C)C3)cc1 (configuration not stated),inactive
2,CC1=C(C(=O)N(C(C)C)C(C)C)CC(CC(=O)NCCCCc2ccccc2)C(=O)N1CCC1=CCCCC1 (configuration not stated),inactive
3,Cc1ccccc1NC(=O)Cn1c(=O)n(Cc2ccco2)c(=O)c2ccc(C(=O)NC3CCCC3)cc21,inactive
4,COc1ccc(C(=O)COC(=O)CCCC(=O)Nc2cc(C(F)(F)F)ccc2Cl)cc1,inactive
5,CC(=O)c1ccc(-c2cnc3c(NC=O)cc(-c4cccc(NS(C)(=O)=O)c4)cn23)cc1,inactive
6,COc1ccc2cc1Oc1ccc(cc1)C[C@H]1c3cc(c(OC)cc3CCN1C)Oc1c(O)c(OC)cc3c1[C@H](C2)N(C)CC3,25.1 µM (active)
7,CCOc1ccc(CCNC(=O)c2cc3c(=O)n(C)c4ccccc4c3n2C)cc1,inactive
8,COc1ccccc1NC(=O)C1=C(C)Nc2nc(SCC(=O)c3ccc(C)cc3)nn2C1c1ccccc1C (configuration not stated),inactive
9,CCc1ccc2c(c1)NC(=O)C2(C)Cc1ccc(OC(F)(F)F)cc1 (configuration not stated),25.1 µM (active)
10,O=c1cc(CSc2ncn[nH]2)[nH]c2ccc(F)cc12,inactive
11,O=C1NC[C@H](Cc2ccc(O)cc2)N(C[C@@H]2CCCN2C[C@H](Cc2ccccc2)N2C[C@H](Cc3ccccc3)N(CC3CCCCC3)C(=O)C2=O)C1=O,inactive
12,COc1cccc(CNCCSc2nnnn2C)c1OCc1ccccc1Cl,inactive
13,CS(=O)(=O)N1CCN(C(=O)c2cc3ccccc3oc2=O)CC1,inactive
14,COc1ccc(S(=O)(=O)NCCSc2nnnn2-c2ccccc2)cc1,inactive
15,CCOc1ccc(OCC)c(NC(=O)c2c(C)nn(-c3ccccc3)c2-n2cccc2)c1,inactive
16,CCCOc1ccc(/C=N/NC(=O)C2CC2)c(OCCC)c1,inactive
17,COc1ccc(CN2C(=O)CC(Cc3ccc(C)cc3)C2=O)cc1OC (configuration not stated),inactive
18,COc1ccc(-c2nc(Cn3c(=O)cc(C)c4c(C)nn(-c5ccccc5)c43)c(C)o2)c(OC)c1,inactive
19,Cc1cc(NC(=O)/C=C/C(=O)N(CC(=O)NC2CCCC2)c2ccc(F)cc2)no1,inactive

row,SMILES,Potency
1,Cc1cc(N/N=C\c2ccc(Br)cc2)nc(-n2nc(C)cc2C)n1,10 µM (active)
2,CCOC(=O)c1cccc(NC(=O)c2cc(CN3CCCC3)on2)c1,inactive
3,CC(C)(C)OC(=O)N1CCC(c2c(C(=O)N3CCc4ccccc4C3)cnn2-c2ccc(F)cc2)CC1,inactive
4,O=c1oc2ccccc2cc1-c1cn(-c2ccccc2)c(=S)[nH]1,8.91 µM (active)
5,CCCCNC(=O)C1CCCN(c2nnc(C)c3c(C)n(-c4ccc(Cl)cc4)nc23)C1 (configuration not stated),inactive
6,CCCCN(CC)C(=S)Nc1ccc2nc3n(c(=O)c2c1)CCCCC3,inactive
7,CCCCC(O)(CCCC)C(=O)NN(C(=O)CCl)c1ccccc1,inactive
8,Cn1c(=O)[nH]c(=O)c2c1nc(NCCc1ccccc1)n2Cc1ccc(F)cc1,inactive
9,CCCCOCCOC(=O)c1cccnc1,inactive
10,CC(C)CC[n+]1ccn(C2=C([O-])c3ccccc3C(=O)/C2=N\S(=O)(=O)c2ccccc2)c1,31.6 µM (active)
11,Cc1ccc(OCCn2c(CNc3ccccc3C)nc3ccccc32)cc1,inactive
12,CCCCN1CC(COCc2ccccc2)OCCS1(=O)=O (configuration not stated),inactive
13,O=C(Cc1ccc(Cl)cc1)c1ccccc1,inactive
14,N#Cc1ccccc1NC(=O)COc1c(Br)cc(Br)c2cccnc12,inactive
15,CO[C@]1(NC(=O)CSC(F)F)C(=O)N2C(C(=O)O)=C(CSc3nnnn3CCO)CO[C@H]21,inactive
16,CC(=O)Nc1ccc(Nc2c3ccccc3nc3ccccc23)cc1,2.51 µM (active)
17,CC(=O)N1CCCc2cc(S(=O)(=O)CCC(=O)N3CCN(c4ccccc4)CC3)ccc21,inactive
18,Cc1cc(NC(=O)c2cccc(Cl)c2)ccc1-c1cc2ccccc2oc1=O,inactive
19,CC(C)(C)c1ccc(OCC(=O)N2CCC(c3nc4ccccc4s3)CC2)cc1,inactive

row,SMILES,Potency
1,OC(c1ccc(Cl)cc1)c1ncc(-c2ccc(Cl)cc2)[nH]1 (configuration not stated),inactive
2,CCN(CCCNC(=O)CSc1cc(=O)n(C)c2cc(Cl)ccc12)c1cccc(C)c1,inactive
3,CC(C)(C)c1nc(-c2cccc(NS(=O)(=O)c3c(F)cccc3F)c2F)c(-c2ccnc(N)n2)s1,inactive
4,CON=C(C(=O)N[C@@H]1C(=O)N2C(C(=O)OCOC(=O)C(C)(C)C)=C(C=Cc3scnc3C)CS[C@H]12)c1csc(N)n1,inactive
5,COc1cc2c(cc1OC)CN(CC(=O)Nc1ccc(F)cc1)CC2,inactive
6,COc1cc(NC(=O)c2[nH]cnc2C(N)=O)cc(C(=O)Nc2cccc(C(F)(F)F)c2)c1,10 µM (active)
7,COc1ccccc1CNC(=O)c1ccccc1NC(=O)c1nsc2ccccc12,inactive
8,COC(=O)/C=C(/C)N,inactive
9,Cc1cc(NC(=O)CCC(=O)N(c2cccc(F)c2)C(C(=O)NC2CCCC2)c2ccncc2)no1 (configuration not stated),inactive
10,Cc1ccc(CNC(=O)CCc2c(C)nc3c(c(C)nn3-c3ccccc3)c2C)cc1,inactive
11,COCOCCn1cc(CN2CCS(=O)(=O)N(Cc3ccc(-c4cccc(N(C)C)c4)cc3)C(CC(C)C)C2=O)nn1 (configuration not stated),inactive
12,O=C(Nc1ccc(O)c(-c2nc3ccccc3o2)c1)c1ccc(-c2cccc(Cl)c2)o1,inactive
13,COc1ccc(CS(=O)/C(Cl)=C(/Cl)C(=O)Nc2ccc(OC)nc2)cc1 (configuration not stated),2.12 µM (active)
14,O=C(Nc1cccc(-c2cccc(Cl)c2)c1)C1CCN(C2CCC2)CC1,28.2 µM (active)
15,COc1ccccc1CNC(=O)CS(=O)(=O)c1cccc2nsnc12,inactive
16,COc1ccc(C(C#N)=C2C=CC(=NO)c3ccccc32)cc1,inactive
17,Cc1cc2c(cc1C)C(c1cccc(OC(C)C)c1)CC(=O)N2 (configuration not stated),inactive
18,Cc1ccc(/C=N/NC(=O)C2=NNC(c3ccccc3)(c3ccccc3)C2)c(O)c1,3.16 µM (active)
19,Cn1cc(C(=O)c2ccc(Cl)cc2Cl)cc1C(=O)NN,inactive
